The list is not random: actives were taken first. Their share in the collection is about 19%.
TDP1 cell CPT = qHTS for Inhibitors of human tyrosyl-DNA phosphodiesterase 1 (TDP1): qHTS in cells in presence of CPT; chicken DT40 Tdp1-/-;hTDP1 cells + 20 nM CPT, ATP luminescence, 48 h; Potency, µM (titrated, usually from 46.2 µM), hits mostly inhibitors; 420,000 tested, 12% active; note: nearly all actives have a fitted effect of over 55% in size
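Chicken DT40 Tdp1-/- cells stably complemented with human TDP1 were seeded at 400 cells/well in medium containing 20 nM camptothecin, exposed to pin-transferred compounds, and grown at 37 °C for at least 48 hr. Viability was read as ATP luminescence.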
VP16 counter = VP16 counterscreen qHTS for inhibitors of ROR gamma transcriptional activity; Drosophila S2 Gal4-VP16 UAS-luciferase, luminescence, 20 h; Potency, µM (titrated, usually from 53.6 µM), most hits filed as inhibitors; 310,000 tested, 3.5% active; AID 2546, 2010;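 note: Gal4-VP16 expression switched on by copper sulfate through the metallothionein promoter; nearly all actives have a fitted effect of over 50% in size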
TDP1 inh = qHTS Assay for Inhibitors of Tyrosyl-DNA Phosphodiesterase (TDP1) | Tyrosyl-DNA phosphodiesterase 1 (Homo sapiens), Q9NUW8 | recombinant TDP1, AlphaScreen DNA substrate cleavage | Potency, µM (top dose mostly 130 µM), hits mostly inhibitors | 350,000 tested, 0.28% active | AID 485290, 2010; note: nearly all actives have a fitted effect of over 40% in size
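Compounds were preincubated with Tdp1 (1 nM final) for 15 min at room temperature before substrate (15 nM final) started a 5 min reaction; beads (10 ug/ml final) were then added for 10 min before AlphaScreen detection.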
DT40 TDP1 no CPT = qHTS for Inhibitors of human tyrosyl-DNA phosphodiesterase 1 (TDP1): qHTS in cells in absence of CPT; AID 686978, 2013; Potency, µM (highest dose often 46.2 µM), hits mostly inhibitors; 420,000 tested, 15% active; DT40 Tdp1-/- hTDP1 cells, no CPT, ATP luminescence, 48 h; note: nearly all actives have a fitted effect of over 55% in size
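Luminescent ATP content (CellTiter-Glo) served as the growth readout. Knockout chicken DT40 cells expressing human TDP1 were exposed to compounds without camptothecin for a minimum 48 hr at 37 °C.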
RORg inh = qHTS for inhibitors of ROR gamma transcriptional activity; Drosophila S2 Gal4-RORgamma UAS-luciferase reporter, 20 h; Potency, µM (highest dose often 53.6 µM), usual class: inhibitors; 310,000 tested, 5.4% active; note: nearly all actives have a fitted effect of over 60% in size
Target sequence (P51450 whole entry, looked up, the tested form may be a part): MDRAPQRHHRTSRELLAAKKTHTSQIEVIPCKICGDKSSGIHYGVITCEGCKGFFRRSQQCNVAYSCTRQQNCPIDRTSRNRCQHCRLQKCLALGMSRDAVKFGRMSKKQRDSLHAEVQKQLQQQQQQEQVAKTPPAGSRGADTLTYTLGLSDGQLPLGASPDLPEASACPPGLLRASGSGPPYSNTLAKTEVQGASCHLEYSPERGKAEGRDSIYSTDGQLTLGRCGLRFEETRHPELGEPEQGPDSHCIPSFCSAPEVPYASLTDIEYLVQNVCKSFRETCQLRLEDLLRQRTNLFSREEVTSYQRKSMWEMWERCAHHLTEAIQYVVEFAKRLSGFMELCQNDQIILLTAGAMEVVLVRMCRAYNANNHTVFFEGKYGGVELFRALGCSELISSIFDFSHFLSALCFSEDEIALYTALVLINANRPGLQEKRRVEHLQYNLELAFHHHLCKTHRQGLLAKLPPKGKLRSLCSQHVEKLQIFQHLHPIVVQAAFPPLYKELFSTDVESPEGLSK
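Drosophila Schneider cells stably carrying a metallothionein-driven Gal4 DBD–ROR gamma fusion and a UAS-Photinus luciferase reporter were exposed to compound for 1 hr, then induced with copper sulfate (700 uM final) for 20 hr at ambient temperature before luminescence reading.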
Of the large screens only hits and unclear results are named; the others gave an inactive call. Calls come from the whole dose curve; as a rule, active = well fitted curve in the direction sought with a large enough effect; inconclusive = small, poorly fitted or top-dose-only effect, or another doubt; inactive = no such curve, though single readings can be large; an effect the other way counts as inactive or inconclusive.

COc1ccc(Nc2nc3ccccc3s2)cc1	RORg inh inconclusive
CCCCNC(=O)CN1C(=O)NC2NC(=O)NC21 (configuration not stated)	none
CCN(CC)C(=O)c1cc2sc3ccccc3c2s1	TDP1 cell CPT inconclusive, DT40 TDP1 no CPT inconclusive
CCN(c1ccccc1)S(=O)(=O)c1ccc(OC)c(NC(=O)CN2C(=O)NC(C)(C)C2=O)c1	none (no result: VP16 counter, RORg inh)
CCCCn1c(O)c(/C=C/C=C/C=Nc2ccccc2)sc1=S	TDP1 cell CPT 11.6µM, VP16 counter inconclusive, DT40 TDP1 no CPT 14.6µM
O=C1c2ccccc2NC(c2ccc(Br)s2)N1O (configuration not stated)	TDP1 cell CPT 10µM, DT40 TDP1 no CPT 12µM (no result: VP16 counter, TDP1 inh, RORg inh)
CC(C)NC(=O)C1CCN(c2ccc(S(=O)(=O)N3CCOCC3)cc2Cl)CC1	none
CCS(=O)(=O)Nc1cccc(-c2ccc3nnc(-c4cccnc4)n3n2)c1	TDP1 cell CPT 21µM, DT40 TDP1 no CPT inconclusive
Cc1ccc(/C=N/NC(=O)CCn2nc(C)cc2C)c(C)c1	TDP1 cell CPT inconclusive, DT40 TDP1 no CPT inconclusive
Cc1ccc(S(=O)(=O)N(C)C)cc1NC(=S)N1CCCCC1CO (configuration not stated)	TDP1 cell CPT inconclusive
CC(=O)Nc1ccc(S(=O)(=O)N2CCN(Cc3cccc([N+](=O)[O-])c3)CC2)cc1	TDP1 cell CPT inconclusive, DT40 TDP1 no CPT 23µM
COc1ccc(-c2nc3cnccn3c2Nc2ccc(C)cc2)cc1	TDP1 cell CPT 15µM, DT40 TDP1 no CPT 15µM, RORg inh inconclusive
CCCCNc1sc(S(=O)(=O)CCC)nc1S(=O)(=O)c1ccc(C)cc1	TDP1 cell CPT inconclusive, DT40 TDP1 no CPT 21µM (no result: VP16 counter, RORg inh)
CCC(=O)Nc1c2c(nn1-c1cccc(Cl)c1)CSC2	DT40 TDP1 no CPT 0.73µM
COC(=O)c1[nH]c2c(c1C)C(=O)CC(c1cc(OC)c(OC)c(OC)c1)C2 (configuration not stated)	TDP1 cell CPT 23µM, VP16 counter inconclusive, DT40 TDP1 no CPT 12µM, RORg inh inconclusive (no result: TDP1 inh)
CCCCCNc1ncnc2c(C)[nH]nc12	TDP1 cell CPT 14.6µM, DT40 TDP1 no CPT 23.1µM (no result: VP16 counter, TDP1 inh, RORg inh)
CCN1CCN(C(=O)c2ccc3c(c2)N(Cc2cc(C)ccc2C)C(=O)c2ccccc2S3=O)CC1 (configuration not stated)	TDP1 cell CPT 18µM, DT40 TDP1 no CPT 16µM (no result: VP16 counter, RORg inh)
COc1ccc(CC(=O)NCc2ccccn2)cc1OC	RORg inh 11.2µM
Cc1ccc2nc(C(Cl)(Cl)Cl)nc(N/N=C/c3ccncc3)c2c1	DT40 TDP1 no CPT inconclusive
Cc1nn2c(=O)cc(COC(=O)c3ccc(NC(=O)C4CCCCC4)cc3)nc2s1	TDP1 cell CPT inconclusive, DT40 TDP1 no CPT 9.2µM (no result: VP16 counter, RORg inh)
O=C(COc1ccccc1)Nc1sc2c(c1C(=O)Nc1ccccc1Cl)CCCCC2	none (no result: VP16 counter, RORg inh)
CCN1C(=O)/C(=C\c2nc3ccccc3c(=O)n2CC)c2ccccc21	TDP1 cell CPT 16.4µM, DT40 TDP1 no CPT 29.1µM
CCOC(=O)[C@@H]1[C@H]2COc3ccccc3[C@H]2N2C(=O)N(c3cccc(Cl)c3)C(=O)[C@@]12C	TDP1 cell CPT inconclusive, DT40 TDP1 no CPT inconclusive (no result: TDP1 inh)
O=C(Cc1ccc(Cl)cc1)Nc1ccc2oc(=O)ccc2c1	none
COc1cc(/C=C2/C(=N)N3C(=NC2=O)SN=C3S(C)(=O)=O)ccc1OS(=O)(=O)c1ccc(C)cc1	TDP1 cell CPT inconclusive, DT40 TDP1 no CPT inconclusive
Cn1c(NC(=O)c2cccc(Cn3cc(Cl)cn3)c2)nc2ccccc21	TDP1 cell CPT inconclusive, VP16 counter 2.8µM, DT40 TDP1 no CPT inconclusive, RORg inh 1.8µM
CCCCC(=O)NC(=S)NNC(=O)c1ccc(OC)cc1	TDP1 cell CPT 4.6µM, DT40 TDP1 no CPT 3.3µM
Cc1sc(NC(=O)C2CCCCC2)c(C#N)c1-c1ccccc1	RORg inh inconclusive
COc1ccc(C(=O)NNC(=S)NC(=O)c2ccc(OC)cc2)cc1	TDP1 cell CPT 16µM, VP16 counter inconclusive, DT40 TDP1 no CPT inconclusive (no result: TDP1 inh)
CCOC(=O)C1CCCN(c2c(Nc3ccc(C)c(C)c3)c(=O)c2=O)C1 (configuration not stated)	TDP1 cell CPT 16µM, DT40 TDP1 no CPT inconclusive
COc1cccc(CNc2nc3cc(-c4ccccc4C)sc3c(=O)n2C)c1	TDP1 cell CPT 20.6µM, DT40 TDP1 no CPT 23.1µM (no result: VP16 counter, TDP1 inh, RORg inh)
O=C(COc1ccc2ccc(=O)oc2c1)Nc1ccc(N2CCCCC2)cc1	TDP1 cell CPT inconclusive, DT40 TDP1 no CPT 18µM (no result: VP16 counter, RORg inh)
O=C(NCCCN1CCOCC1)c1ccc(Cl)cc1[N+](=O)[O-]	none
O=C(NCc1nnc2n1CCN(Cc1cccc(Cl)c1)CC2)c1cccc(F)c1	TDP1 cell CPT 5.2µM, DT40 TDP1 no CPT 4.1µM (no result: VP16 counter, TDP1 inh, RORg inh)
Cc1cc(NC(=O)CN2C(=O)NC3(CCCCCC3)C2=O)ccc1Br	TDP1 cell CPT inconclusive, DT40 TDP1 no CPT 21µM (no result: VP16 counter, RORg inh)
C[C@@H]1CN([C@@H](C)CO)C(=O)CCCn2nncc2CO[C@H]1CN(C)Cc1cccc(C(F)(F)F)c1	none (no result: VP16 counter, TDP1 inh, RORg inh)
Cc1ccc(S(=O)(=O)NCc2nc(-c3ccccc3)no2)cc1	none
CC1CCN(C(=O)CC2C(=O)Nc3c2c(=O)n(C)c(=O)n3Cc2ccccc2)CC1 (configuration not stated)	TDP1 cell CPT inconclusive
O=[N+]([O-])c1ccc(C(=S)N2CCN(c3ccc(F)cc3)CC2)cc1	TDP1 cell CPT inconclusive, DT40 TDP1 no CPT inconclusive
CCN=C1S/C(=C\c2cc(Cl)c(OC)c(OC)c2)C(=O)N1CC	TDP1 cell CPT inconclusive, DT40 TDP1 no CPT inconclusive (no result: TDP1 inh)
Cc1ccc(C(=O)CC(=O)COc2ccc(Cl)cc2)cc1	TDP1 cell CPT inconclusive, VP16 counter 10µM, DT40 TDP1 no CPT 15µM, RORg inh 13µM
COc1ccc(Nc2nc3ccccc3c3nnc(C)n23)cc1Cl	TDP1 cell CPT 10µM, DT40 TDP1 no CPT 6.5µM (no result: VP16 counter, RORg inh)
O=C(COc1ccccc1)NCC(=O)N/N=C/c1cc(Br)ccc1OCc1ccccc1	TDP1 cell CPT 23.1µM, DT40 TDP1 no CPT 16.4µM, RORg inh inconclusive
